Measured values: PubChem BioAssay (Tox21)
Several values for one entry are separate records, joined by “and”; a condition that tells them apart may be missing. Equal values may be shown once. Records with an inconclusive call do not appear. Activity calls are given as the source filed them. Unless noted, calls come from the whole dose curve; as a rule, active = well fitted curve in the direction sought with a large enough effect in the repeat runs; inconclusive = weak or mixed curves; inactive = no such curve, though single readings can be large; an effect the other way counts as inactive or inconclusive.

What was measured:
[1] = qHTS assay to identify small molecule agonists of the hypoxia (HIF-1) signaling pathway - cell viability counter screen (AID 1224844; calls by dose curve; note: nearly all actives have a fitted effect of over 50% in size; note: potency is the fitted concentration of half-maximal effect)
In short: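 ME-180 HRE-bla cells, 2,000/well, 0.5% dialyzed FBS; 5 hr settle, 17 hr compound at 37C/5% CO2; CCF4-AM reporter read first, then CellTiter-Glo luminescence after 30 min RT.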

[2] = qHTS assay to identify small molecule agonists of H2AX (AID 1224845; active = well fitted activation curve with a large enough effect in the signal ratio in the repeat runs, not every such curve was filed as active; the % refers to the signal ratio; note: potency is the fitted concentration of half-maximal effect)
In short: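 Phospho-H2AX Ser139 measured by HTRF (ex 320 nm; em 665 and 620 nm) after 24 hr antibody incubation. Compounds, 15 concentrations, 0.76% DMSO, were applied to CHO-K1 cells for 3hr at 37C before lysis.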

[3] = qHTS assay to identify small molecule agonists of H2AX - cell viability counter screen (AID 1224847; calls by dose curve; note: nearly all actives have a fitted effect of over 30% in size; note: potency is the fitted concentration of half-maximal effect)
In short: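 Wild-type CHO-K1 cells (10% FBS medium) were plated overnight at 37C, exposed to compounds at 15 concentrations for 3 hr at 37C (0.76% DMSO final), and viability was read as CellTiter-Glo luminescence after 30 min at room temperature.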

[4] = qHTS RealTime-Glo MT Cell Viability Assay in HepG2 cells - 24 hour (AID 1224867); note: nearly all actives have a fitted effect of over 50% in size; note: potency is the fitted concentration of half-maximal effect
In short: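 Cells + NanoLuc/prosubstrate dispensed (600 cells/well) → 5 h at 37 C/5% CO2 → compounds in DMSO transferred → 40 h incubation at 37 C, luminescence read at 0, 8, 16, 24, 32, 40 h.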

[5] = qHTS RealTime-Glo MT Cell Viability Assay in HEK293 cells - 32 hour (AID 1224868); note: nearly all actives have a fitted effect of over 50% in size; note: potency is the fitted concentration of half-maximal effect
In short: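 Tox21 10K qHTS, HEK293, 600 cells/well, RealTime-Glo reagent co-dispensed with cells; 5 h preincubation, compound by pintool, 37 C, luminescence at 0–40 h.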

[6] = A CellTox Green Cytotoxicity Assay to monitor cytotoxicity in HEK293 cells - 0 hour (AID 1224869); note: nearly all actives have a fitted effect of over 50% in size
In short: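 Nonlytic real-time cytotoxicity: HEK293 + CellTox Green reagent plated, 5 h preincubation, pintool compound addition (23 nL in DMSO), 37 C for 40 h, fluorescence measured at successive time points.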

[7] = qHTS RealTime-Glo MT Cell Viability Assay in HepG2 cells - 40 hour (AID 1224870); note: nearly all actives have a fitted effect of over 50% in size; note: potency is the fitted concentration of half-maximal effect
In short: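 Real-time viability: cells seeded at 600 per well together with NanoLuc and cell-permeant prosubstrate, compounds added after 5 h incubation. Luminescence tracked at 0, 8, 16, 24, 32 and 40 h of exposure.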

[8] = qHTS assay to identify small molecule antagonists of the estrogen related receptor (ERR) signaling pathway from Tox21 library (AID 1224848); note: nearly all actives have a fitted effect of over 50% in size; note: potency is the fitted concentration of half-maximal effect
In short: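 Antagonist-mode screen of the Tox21 10K library in an NTP-provided ERR reporter cell line; 18 h compound exposure at 37 C, luminescence measured with ONE-Glo.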

[9] = qHTS assay to identify small molecule agonists of the estrogen related receptor (ERR) signaling pathway from Tox21 library (AID 1224849; calls by dose curve; note: nearly all actives have a fitted effect of over 15% in size); conditions: ERR reporter cell line, ONE-Glo luciferase, 18 h; at 92.4 µM (top of the series) unless noted
In short: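 ERR cells, 6 h pre-incubation 37 C/5% CO2; cpd in DMSO pinned; 18 h 37 C; ONE-Glo added, 30 min RT; luminescence read. Agonist mode, qHTS.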
% is set by controls: 0 for no effect and ±100 for the full control effect.

COC(=O)C1=C(C)NC(C)=C(C(=O)OCCc2ccc(N3CCN(C(c4ccccc4)c4ccccc4)CC3)cc2)C1c1cccc([N+](=O)[O-])c1 (configuration not stated)
inactive: Potency [1] | Potency [2] | Potency [3] | Potency [4] | Potency [5] | Potency [6] | Potency [7]

Cc1onc(-c2ccccc2Cl)c1C(=O)N[C@@H]1C(=O)N2[C@@H]1SC(C)(C)[C@@H]2C(=O)O
inactive: Potency [1] | Potency [2] | Potency [4] | Potency [5] | Potency [6] | Potency [7]

CCCCCCCCn1sc(Cl)c(Cl)c1=O
active: Potency [1] 6.16 µM | Potency [3] 8 µM | Potency [4] 4.9 µM | Potency [7] 6.92 µM
inactive: Potency [2] | Potency [6]

O=C(Oc1cccc2cccnc12)c1ccccc1
inactive: Potency [4] | Potency [5] | Potency [6]
active: Potency [1] 7.56 µM | Potency [2] 9.82 µM | Potency [7] 5.35 µM

O=C(OCC(COC(=O)c1ccccc1)(COC(=O)c1ccccc1)COC(=O)c1ccccc1)c1ccccc1
inactive: Potency [1] | Potency [2] | Potency [8] | activity change, positive = activation [9] 9.84% | Potency [4] | Potency [6] | Potency [7]

N/C(=N\N=C\c1ccc(Cl)cc1)N/N=C/c1ccc(Cl)cc1
inactive: Potency [2] | Potency [6]
active: Potency [1] 23.9 µM | Potency [8] 29.8 µM

c1cc(C(c2ccc(OCC3CO3)cc2)c2ccc(OCC3CO3)cc2)ccc1OCC1CO1 (configuration not stated)
inactive: Potency [1] | Potency [2] | Potency [3] | Potency [6]
active: Potency [7] 54.9 µM

C[C@H](CCC(=O)O)[C@H]1CC[C@H]2[C@@H]3CC[C@@H]4C[C@H](O)CC[C@]4(C)[C@H]3CC[C@]12C
active: Potency [1] 43.5 µM and 34.7 µM | Potency [2] 89.4 µM and 56.6 µM
inactive: Potency [8] | Potency [4] | Potency [5] | Potency [6] | Potency [7]

O=C1C=CC(=O)N1c1ccc(Cc2ccc(N3C(=O)C=CC3=O)cc2)cc1
active: Potency [1] 11 µM | Potency [3] 50.5 µM | Potency [4] 12.3 µM | Potency [5] 11 µM | Potency [7] 15.5 µM
inactive: Potency [2] | Potency [6]

CCCCN1CCCC[C@H]1C(=O)Nc1c(C)cccc1C
inactive: Potency [1] | Potency [2] | Potency [3] | Potency [4] | Potency [6]

CCOC(=O)/C=C(C)/C=C/C=C(C)/C=C/c1c(C)cc(OC)c(C)c1C
inactive: Potency [1] | Potency [2] | Potency [4] | Potency [6] | Potency [7]

Cc1oc(-c2ccccc2)nc1CCC(=O)c1ccc(CC2SC(=O)NC2=O)cc1 (configuration not stated)
inactive: Potency [1] | Potency [2] | activity change, positive = activation [9] -19.2% [at 42.5 µM] | Potency [4] | Potency [6] | Potency [7]

C=CC(=O)OCCn1c(=O)n(CCOC(=O)C=C)c(=O)n(CCOC(=O)C=C)c1=O
active: Potency [1] 12.3 µM | Potency [2] 25.3 µM | Potency [4] 21.9 µM | Potency [5] 11 µM | Potency [7] 19.5 µM
inactive: activity change, positive = activation [9] -78.2% | Potency [6]

O=C1C=CC(=O)N1
active: Potency [1] 11.3 µM | Potency [2] 14.6 µM | Potency [4] 22.5 µM | Potency [5] 12.6 µM | Potency [7] 22.5 µM
inactive: Potency [8] | activity change, positive = activation [9] -71.7% | Potency [6]

CS(=O)(=O)CCNCc1ccc(-c2ccc3ncnc(Nc4ccc(OCc5cccc(F)c5)c(Cl)c4)c3c2)o1
inactive: Potency [2] | activity change, positive = activation [9] -48.5% [at 42.5 µM] | Potency [6]
active: Potency [1] 10.7 µM | Potency [8] 9.44 µM

C[n+]1ccn(Cc2ccccc2)c1
inactive: Potency [1] | Potency [2] | Potency [3] | Potency [4] | Potency [6] | Potency [7]

CCCCCCC[N+](CC)(CC)CCCCc1ccc(Cl)cc1
active: Potency [5] 1.9 µM | Potency [7] 23.9 µM
inactive: Potency [1] | Potency [2] | Potency [3] | Potency [6]

CCCC1O[C@@H]2C[C@H]3[C@@H]4CCC5=CC(=O)C=C[C@]5(C)[C@H]4[C@@H](O)C[C@]3(C)[C@]2(C(=O)CO)O1 (some centres not stated)
inactive: Potency [2] | Potency [3] | Potency [4] | Potency [6] | Potency [7]
active: Potency [1] 49 µM and 54.9 µM | Potency [5] 24.6 µM and 43.6 µM

Cc1cccc2c1cc1ccc3cccc4ccc2c1c34
inactive: Potency [1] | Potency [2] | Potency [4] | Potency [6]
active: activity change, positive = activation [9] 35.4%

COc1c(C)c2c(c(O)c1C/C=C(\C)CCC(=O)O)C(=O)OC2
inactive: Potency [4] | Potency [6] | Potency [7]
active: Potency [1] 0.151 µM | Potency [2] 0.875 µM

O=c1[nH]sc2cc(Cl)ccc12
inactive: Potency [2] | Potency [5] | Potency [6]
active: Potency [1] 0.535 µM | Potency [4] 26.8 µM

Cc1c(C)c2c(c(C)c1OC(=O)CCC(=O)O)CC[C@@](C)(CCC[C@H](C)CCC[C@H](C)CCCC(C)C)O2
inactive: Potency [2] | Potency [3] | Potency [6]
active: Potency [1] 1.4 µM | Potency [7] 55.6 µM

Cc1cc(O)c(C(C)(C)C)cc1C(C)(C)C
inactive: activity change, positive = activation [9] -68.9% | Potency [6]
active: Potency [1] 43.6 µM | Potency [2] 89.8 µM | Potency [8] 61.1 µM | Potency [4] 43.6 µM | Potency [5] 17.4 µM

CC(C)(C)CC(C)(C)c1ccc(O)c(Cc2ccc(Cl)cc2Cl)c1
inactive: Potency [6]
active: Potency [1] 9.52 µM | Potency [2] 19.6 µM | Potency [3] 15.6 µM | Potency [5] 21.3 µM
